In PubChem BioAssay AID793 (The Scripps Research Institute Molecular Screening Center, 2007):
Screen size: about 140,000 compounds; about 1,400 (1%) were called active. Rule as the data show it: active = inhibition above about 17%; inactive = the rest. For the sample, actives were picked, then their nearest neighbours and some compounds at random.

Molecular target: Neuropeptide Y receptor type 2 (Homo sapiens) (UniProt P49146)
Experiment: blockers of human neuropeptide Y Y2 receptor – cell-based, primary screen (AID 793);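 also: 0% = vehicle with agonist challenge and 100% = reference antagonist with challenge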
Details: NPY-Y2 expressing cells, antagonist mode; at 2.7 µM; stronger effect = higher value

Neuropeptide Y receptor type 2 (Homo sapiens), sequence (P49146 whole entry, looked up): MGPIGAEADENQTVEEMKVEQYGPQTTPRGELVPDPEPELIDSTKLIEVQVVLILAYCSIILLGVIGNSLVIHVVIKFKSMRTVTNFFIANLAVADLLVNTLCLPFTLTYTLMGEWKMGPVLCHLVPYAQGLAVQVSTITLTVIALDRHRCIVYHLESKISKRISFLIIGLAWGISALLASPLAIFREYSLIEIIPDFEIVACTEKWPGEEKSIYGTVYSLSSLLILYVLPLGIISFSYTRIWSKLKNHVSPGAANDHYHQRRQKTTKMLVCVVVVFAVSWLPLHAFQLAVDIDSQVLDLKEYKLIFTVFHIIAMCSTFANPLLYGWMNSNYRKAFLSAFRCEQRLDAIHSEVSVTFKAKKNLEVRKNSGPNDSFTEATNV

| SMILES | inhibition |
| --- | --- |
| COc1ccc(/C=C(/CC(=O)Nc2ccc(C)cc2)c2nc3ccccc3s2)cc1 | 3.93% (inactive) |
| O=C(Cn1nc(CNc2ccc(Cl)cc2)[n+]2c1CCCCC2)c1ccc(Cl)cc1 | 0.53% (inactive) |
| CCn1cc(CNC(=O)c2cc([N+](=O)[O-])c(C)c([N+](=O)[O-])c2)cn1 | 2.2% (inactive) |
| C/C(=N\NS(=O)(=O)c1ccc(Br)cc1)c1cccs1 | 3.39% (inactive) |
| C/C(Cc1ccccc1)=N\NC(=O)CNC(=O)c1cccc(Br)c1 | 2.91% (inactive) |
| CCN(CC)c1ccc(C2C3CCCCC3(O)CCN2CC(=O)Nc2ccccc2)cc1 (stereo not given) | 5.72% (inactive) |
| COc1cc(NC(=O)c2cc([N+](=O)[O-])ccc2Br)ccc1NC(=O)c1ccco1 | 31.7% (active) |
| Cc1cc(C)nc(NC(=O)c2cccc([N+](=O)[O-])c2)c1 | 2.05% (inactive) |
| Cc1cc(C)nc(-n2ncc3c2CC(c2ccc(C(C)C)cc2)CC3=O)n1 (stereo not given) | 24.9% (active) |
| COc1ccc(NC(C(=O)Nc2cccc(C(C)=O)c2)c2ccccc2)cc1 (stereo not given) | -1.54% (inactive) |
| CC(=O)Oc1ccc2c(C)c(CC(C)O)c(=O)oc2c1 (stereo not given) | 2.41% (inactive) |
| Cn1c(=N)n(CC(O)c2ccccc2)c2ccccc21 (stereo not given) | 6.24% (inactive) |
| O=C(/C=C/c1ccc(F)cc1)NC(=S)NNC(=O)c1cccnc1 | 2.46% (inactive) |
| CC(NC(=O)c1cccc2ccccc12)c1ccc2c(c1)CCCC2 (stereo not given) | 5.32% (inactive) |
| CCCOc1ccc(C(=O)C(CCC(CNCC)C(=O)c2ccc(OCCC)cc2)CNCC)cc1 (stereo not given) | 30.9% (active) |
| CCN(CC)S(=O)(=O)c1cccc(-c2n[nH]c(=S)n2/N=C/c2ccc(C(=O)OC)cc2)c1 | -0.07% (inactive) |
| O=C(/C=C/c1cnc2ccccc2n1)NC1CCCCCC1 | 5.1% (inactive) |
| COc1ccc(-c2nn(-c3ccccc3)cc2/C=N/Nc2ccccn2)cc1OC | 9.59% (inactive) |
| CCOc1ccc(S(=O)(=O)N/N=C(\C)c2ccc(Cl)c(Cl)c2Cl)cc1 | 17.4% (active) |
| COc1ccc(NC(=O)c2ccc(C#CC(C)(C)O)cc2)cc1 | -0.31% (inactive) |
| COc1ccccc1Nc1ncnc2c1oc1ccccc12 | 19.4% (active) |
| COc1ccc(-c2nn(-c3ccccc3)cc2C(=O)Nc2nccs2)cc1OC | 17.6% (active) |
| COc1ccc(/C=C/C(=O)c2cc(Br)ccc(=O)c2O)cc1 | 5.15% (inactive) |
| O=C(Nc1c2c(nn1-c1ccc(F)cc1)CS(=O)C2)C12CC3CC(CC(C3)C1)C2 (stereo not given) | 2.38% (inactive) |

| SMILES | inhibition |
| --- | --- |
| CCCc1[nH]nc2c1C(c1ccc(Br)s1)C(C#N)=C(N)O2 (stereo not given) | 53.5% (active) |
| COc1cccc(-c2ccc(C#N)c(SCC(=O)NCCc3ccc(Cl)cc3)n2)c1 | 18.3% (active) |
| CCC1=NN(C(=O)Cc2ccc([N+](=O)[O-])cc2)C(O)(c2ccc(Br)cc2)C1 (stereo not given) | 4% (inactive) |
| O=C(COC(=O)c1cc([N+](=O)[O-])ccc1NCc1ccccc1)NC1CCCCC1 | 5.74% (inactive) |
| Cc1cccc(NC(=O)/C=C/c2ccc3c(c2)OCO3)n1 | 3.73% (inactive) |
| CCOc1ccc(NC(=O)CSc2nc3ccccc3c(=O)n2Cc2cccs2)cc1 | 1.51% (inactive) |
| C=CCn1c(=N)n(CC(O)COc2ccc(OC)cc2)c2ccccc21 (stereo not given) | 10.5% (inactive) |
| CN(Cc1ccccc1)Cc1ccccc1F | 1.28% (inactive) |
| CNC(=S)NNC(=O)c1sccc1OCc1ccccc1 | -0.16% (inactive) |
| Cc1cc(SCC(=O)c2ccccc2)nc(SCC(=O)c2ccccc2)n1 | 13.8% (inactive) |
| O=C(NCc1cccnc1)c1ccc(CS(=O)(=O)c2ccc(Br)cc2)o1 | -0.12% (inactive) |
| N#Cc1ccc(C(c2nnnn2CCc2ccccc2)N2CCCCCC2)cc1 (stereo not given) | 17.9% (active) |
| Cc1cccc(C(=O)Nc2ccccc2N2CCN(c3ccc(F)cc3)CC2)c1 | 8.99% (inactive) |
| CCC1S/C(=N/N=C/c2ccco2)NC1=O (stereo not given) | 2.82% (inactive) |
| CCCCCNC(=O)Cc1ccc(OC)cc1 | 20.3% (active) |
| CCOC(=O)C1=C(C)NC(=O)NC1c1ccccc1 (stereo not given) | 0.94% (inactive) |
| COc1ccc(C)c(Cn2c(-c3nonc3N)nc3ccccc32)c1 | 17.5% (active) |
| CN(C)CCCO/N=C(\c1ccccc1)c1ccncc1 | 0.64% (inactive) |
| Cc1ccc(OCC(=O)Nn2cnc3ccccc32)cc1 | 2.86% (inactive) |
| Cc1cc(C(=O)OCC(=O)Nc2nnc(C(C)C)s2)c2ccccc2n1 | 4.1% (inactive) |
| COc1ccc(C(CC(=O)O)NC(=O)Cc2ccccc2)cc1 (stereo not given) | 0.31% (inactive) |
| Cc1cccc2cc(CN(Cc3cccs3)C(c3nnnn3C3CCCC3)C(C)C)c(=O)[nH]c12 (stereo not given) | 11% (inactive) |
| COc1ccc(CCn2nnnc2C(c2ccccc2)N2CCN(C)CC2)cc1OC (stereo not given) | 5.97% (inactive) |
| CC1CN(S(=O)(=O)c2ccc(C(=O)Nc3sccc3C(N)=O)cc2)CC(C)O1 (stereo not given) | -0.61% (inactive) |

| SMILES | inhibition |
| --- | --- |
| CCOn1c(SC(C)C)nc2ccccc2c1=O | 7.2% (inactive) |
| CCCc1cc(=O)[nH]c(SCc2cc(=O)oc3c(C)c(C)ccc23)n1 | 6.69% (inactive) |
| CCc1nc(Nc2ccc3nccnc3c2)c2oc3ccccc3c2n1 | -2.05% (inactive) |
| O=C(Nc1ccccc1N1CCCCC1)c1cccc(F)c1 | 8.36% (inactive) |
| O=C(Nc1nnc(SCc2ccc(Cl)cc2Cl)s1)C1COc2ccccc2O1 (stereo not given) | -1.05% (inactive) |
| Cc1ccc(NC(=O)CN2CCC3(O)CCCCC3C2c2ccc3c(c2)OCO3)c(C)c1 (stereo not given) | 21.3% (active) |
| COC(=O)c1ccc(CSc2nncn2C)cc1 | 3.48% (inactive) |
| O=C(NCc1cccnc1)c1cccnc1Sc1ccc(Cl)cc1 | -0.63% (inactive) |
| CCCc1[nH]nc2c1C(c1c(C)nn(-c3ccccc3)c1Cl)C(C#N)=C(N)O2 (stereo not given) | 0.27% (inactive) |
| COc1ccc(C2CC(=O)Nc3sc(=N)c4c(N)c(C#N)c(N)nc4c32)cc1OC (stereo not given) | 86.1% (active) |
| COc1ccc(CCNC(=O)CSc2nc(-c3ccc(OC)c(OC)c3)ccc2C#N)cc1 | 4.73% (inactive) |
| CCCC/S(C)=N/S(=O)(=O)c1ccc(C)cc1 (stereo not given) | 1.98% (inactive) |
| O=c1c2ccccc2nc2n1C1(CCCCC1)Cc1ccccc1-2 | 21.2% (active) |
| CC(C)[C@@H]1NC(=O)c2cc([N+](=O)[O-])cc(I)c2NCCC[C@@H](C(=O)NC(CC(=O)O)C(N)=O)NC(=O)[C@H](CO)NC1=O (stereo not given in full) | 2.25% (inactive) |
| CCCCC1S/C(=N/N=C/c2cccs2)NC1=O (stereo not given) | 2.47% (inactive) |
| O=C(OC1CCOC1=O)c1cccc(S(=O)(=O)Nc2ccc(F)cc2)c1 (stereo not given) | 2.56% (inactive) |
| COc1ccccc1Oc1ccc(N/C=C2/CCCC2=O)cc1 | 2.93% (inactive) |
| O=C(NC(Nc1nc2ccc([N+](=O)[O-])cc2s1)(C(F)(F)F)C(F)(F)F)c1ccccc1 | 29.6% (active) |
| COCCNC(=O)C(c1ccc(C)o1)N(Cc1ccccc1)C(=O)Cn1nnc2ccccc21 (stereo not given) | 2.71% (inactive) |
| CCC/C=C(\CCC)C(NC(=O)Cc1ccccc1)c1ccc(C(=O)OC)cc1 (stereo not given) | 20.7% (active) |
| CCOc1ccc(NC(=S)NC(=O)/C=C/c2ccc(OC)cc2)c([N+](=O)[O-])c1 | 0.55% (inactive) |
| CCOc1cc(CNCc2ccccn2)ccc1OCC(=O)NC(C)(C)C | 2.66% (inactive) |
| O=C(COC(=O)/C(=C/c1cccs1)c1cccs1)NCc1ccccc1Cl | 5.33% (inactive) |
| COC(=O)C(NC(=O)c1ccc(OC)cc1)(Nc1ncc(S(=O)(=O)c2ccc([N+](=O)[O-])cc2)s1)C(F)(F)F (stereo not given) | 0.75% (inactive) |

| SMILES | inhibition |
| --- | --- |
| Cc1nc2c(C(=O)NCc3cccs3)cnn2c(C)c1Cc1ccc(F)cc1 | 11.8% (inactive) |
| COc1ccc(OC)c2c(N)c(C#N)c(C(F)(F)C(F)(F)F)nc12 | -1.33% (inactive) |
| O=C(Nc1nnc(SCc2c(Cl)cccc2Cl)s1)C1CCCO1 (stereo not given) | 22.4% (active) |
| COCCN1C(=O)N[C@@H](c2ccccc2)C(C(=O)OC)=C1C | 1.37% (inactive) |
| N/C(=N\OC(=O)CCc1ccccc1)c1ccc(Cl)cc1 | 4.22% (inactive) |
| CCOc1ccc(C(=O)Nc2nccs2)cc1[N+](=O)[O-] | -0.69% (inactive) |
| COc1ccc(C(C(=O)NC2CCCCC2)N(C(=O)Cc2c[nH]c3ccccc23)c2ccccc2)cc1OC (stereo not given) | 0.1% (inactive) |
| CC(Sc1nc2ccccc2c(=O)n1Cc1ccco1)C(=O)c1ccccc1 (stereo not given) | 6.17% (inactive) |
| OCC(CO)(CO)NCc1ccc(-c2ccccc2)cc1 | 4.54% (inactive) |
| CN(C)CCNC(CC(=O)Nc1ccc(Cl)c(Cl)c1)C(=O)O (stereo not given) | 0.54% (inactive) |
| c1ccc(-c2oc3ncnc(N4CCOCC4)c3c2-c2ccccc2)cc1 | 4.38% (inactive) |
| O=C(C(=O)N1CCc2ccccc2C1)N1CCc2ccccc2C1 | -0.59% (inactive) |
| CN1CCN(C(=O)Cn2c(C(F)(F)F)nc3ccccc32)CC1 | -1.96% (inactive) |
| Cc1nn(CC(=O)Nc2ccc(N(C)C)cc2)c(C)c1[N+](=O)[O-] | -0.15% (inactive) |
| COc1ccc(-c2noc(CSc3ccc(C)cc3)n2)cc1 | 16.5% (inactive) |
| Cc1ccc(C(C(=O)NCc2ccco2)N(CC2CCCO2)C(=O)Cn2nnc3ccccc32)cc1 (stereo not given) | 5.64% (inactive) |
| COc1ccc(-c2nn(-c3ccccc3)cc2C(=O)Nc2nc(CC(C)=O)ns2)cc1 | -0.9% (inactive) |
| COCCCNCCOCCOc1ccc(Cl)cc1Br | 3.88% (inactive) |
| CN(C)Cc1ccc(F)cc1Sc1cc(Cl)ccc1Cl | 20.2% (active) |
| O=C(Nc1ccccc1)OCc1cn(-c2ccc(Cl)cc2)nn1 | 12% (inactive) |
| Cc1nccn1CC(=O)N/N=C/c1ccc(O)c(O)c1 | 0.1% (inactive) |
| COc1ccc(S(=O)(=O)NC(C)C)cc1C(=O)NC1CCCCC1 | 5.96% (inactive) |
| COc1ccc(NC(=O)c2cccc(NC(=O)c3ccco3)c2)c(OC)c1 | 3.21% (inactive) |
